Assay results taken from the supplement of paper PMC11732987, “Enantioselective OTUD7B fragment discovery through chemoproteomics screening and high-throughput optimisation” (Communications Chemistry, 2025).
Values without a mark were called inactive.

Legend:
Assay in all cases: log2 ratio of Biotin-Ahx-Ub-VS probe labelling (fragment/DMSO); higher = less target engagement (more negative = stronger competition), active = hit call of the paper (q ≤ 0.05, log2 ratio ≤ -1)
Conditions in all cases: compound concentration: 200 uM; treatment time: 3 h
[1] = target: UniProt O00507
How it was run: (§1)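 Labelled DUBs from HEK293T lysate were NeutrAvidin-enriched, digested with LysC and trypsin, and run by diaPASEF LC-MS/MS. Before that, each 495 µg sample in Tris/CHAPS/IGEPAL buffer with protease inhibitors was treated in triplicate with fragment at 200 µM or vehicle for 3 h, then with Biotin-Ahx-Ub-VS at 0.5 µM final for 1 h. Values are average log2 ratios of fragment over vehicle by unpaired t-test, based on global-median-normalised Spectronaut label-free quantities from proteins with ≥2 unique peptides.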

[2] = target: UniProt P51784
How it was run: as §1

[3] = target: T1, UniProt Q5T2D3
T1 sequence (whole entry): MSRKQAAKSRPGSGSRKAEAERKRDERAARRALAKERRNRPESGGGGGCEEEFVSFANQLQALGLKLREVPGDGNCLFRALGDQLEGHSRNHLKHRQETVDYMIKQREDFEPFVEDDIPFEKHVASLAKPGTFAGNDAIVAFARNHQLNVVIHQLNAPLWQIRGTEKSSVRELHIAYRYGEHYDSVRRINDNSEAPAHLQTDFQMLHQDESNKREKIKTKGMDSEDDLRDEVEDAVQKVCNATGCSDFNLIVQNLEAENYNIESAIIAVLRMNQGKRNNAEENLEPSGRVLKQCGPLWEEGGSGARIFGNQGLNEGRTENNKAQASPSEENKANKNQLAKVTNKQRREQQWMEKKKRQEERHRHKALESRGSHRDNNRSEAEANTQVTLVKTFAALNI
How it was run: as §1

[4] = target: T2, UniProt Q8TE49
T2 sequence (whole entry): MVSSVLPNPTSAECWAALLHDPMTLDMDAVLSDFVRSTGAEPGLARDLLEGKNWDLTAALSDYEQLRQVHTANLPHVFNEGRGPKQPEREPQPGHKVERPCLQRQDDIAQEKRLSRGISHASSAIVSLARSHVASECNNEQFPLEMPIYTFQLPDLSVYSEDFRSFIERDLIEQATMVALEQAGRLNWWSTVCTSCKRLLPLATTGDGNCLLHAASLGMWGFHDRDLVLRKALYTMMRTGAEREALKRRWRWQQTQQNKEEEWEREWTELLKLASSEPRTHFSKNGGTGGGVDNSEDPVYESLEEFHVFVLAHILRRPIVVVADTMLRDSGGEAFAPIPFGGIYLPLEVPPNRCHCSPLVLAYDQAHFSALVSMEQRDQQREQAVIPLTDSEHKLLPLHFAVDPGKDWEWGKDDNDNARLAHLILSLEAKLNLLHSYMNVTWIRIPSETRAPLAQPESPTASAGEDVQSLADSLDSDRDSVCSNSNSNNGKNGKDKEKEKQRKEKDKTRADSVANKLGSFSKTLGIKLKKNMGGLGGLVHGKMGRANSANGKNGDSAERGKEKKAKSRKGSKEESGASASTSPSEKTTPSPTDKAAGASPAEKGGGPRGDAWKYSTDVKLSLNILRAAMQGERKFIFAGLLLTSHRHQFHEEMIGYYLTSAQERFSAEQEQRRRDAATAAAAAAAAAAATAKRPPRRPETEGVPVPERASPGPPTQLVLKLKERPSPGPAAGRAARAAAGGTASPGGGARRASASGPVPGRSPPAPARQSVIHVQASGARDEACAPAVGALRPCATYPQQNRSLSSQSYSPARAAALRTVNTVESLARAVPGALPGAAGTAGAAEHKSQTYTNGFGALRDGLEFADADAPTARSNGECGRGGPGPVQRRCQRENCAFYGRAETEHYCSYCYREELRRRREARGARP
How it was run: as §1

[5] = target: T3, UniProt Q9P2H5
T3 sequence (whole entry): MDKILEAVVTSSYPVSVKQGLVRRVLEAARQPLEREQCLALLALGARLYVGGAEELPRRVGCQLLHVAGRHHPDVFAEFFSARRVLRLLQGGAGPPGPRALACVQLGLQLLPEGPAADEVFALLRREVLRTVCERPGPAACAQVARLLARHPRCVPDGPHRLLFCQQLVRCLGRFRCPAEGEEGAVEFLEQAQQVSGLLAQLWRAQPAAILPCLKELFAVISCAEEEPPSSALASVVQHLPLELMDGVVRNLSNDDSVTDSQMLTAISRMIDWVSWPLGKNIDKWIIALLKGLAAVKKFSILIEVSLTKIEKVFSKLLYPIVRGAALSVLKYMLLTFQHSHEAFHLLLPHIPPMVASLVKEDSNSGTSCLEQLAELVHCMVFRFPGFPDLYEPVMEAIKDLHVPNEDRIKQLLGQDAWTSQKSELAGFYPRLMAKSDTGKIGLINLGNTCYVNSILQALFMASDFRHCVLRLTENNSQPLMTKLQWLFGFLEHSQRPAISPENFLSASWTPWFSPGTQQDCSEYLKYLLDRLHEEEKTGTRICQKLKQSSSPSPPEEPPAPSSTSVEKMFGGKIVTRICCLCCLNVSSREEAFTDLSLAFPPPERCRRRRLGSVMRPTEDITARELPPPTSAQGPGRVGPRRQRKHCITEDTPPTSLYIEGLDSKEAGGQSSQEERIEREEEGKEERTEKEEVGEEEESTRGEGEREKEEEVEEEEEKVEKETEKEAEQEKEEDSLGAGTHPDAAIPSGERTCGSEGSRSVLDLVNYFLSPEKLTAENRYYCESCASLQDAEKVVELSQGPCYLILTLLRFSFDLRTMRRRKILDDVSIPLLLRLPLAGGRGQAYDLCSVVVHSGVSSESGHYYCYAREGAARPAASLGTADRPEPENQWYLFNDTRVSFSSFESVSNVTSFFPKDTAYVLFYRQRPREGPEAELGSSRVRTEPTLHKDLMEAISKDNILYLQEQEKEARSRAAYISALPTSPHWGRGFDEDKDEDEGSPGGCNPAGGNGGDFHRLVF
How it was run: as §1

[6] = target: T4, UniProt Q9UGI0
T4 sequence (whole entry): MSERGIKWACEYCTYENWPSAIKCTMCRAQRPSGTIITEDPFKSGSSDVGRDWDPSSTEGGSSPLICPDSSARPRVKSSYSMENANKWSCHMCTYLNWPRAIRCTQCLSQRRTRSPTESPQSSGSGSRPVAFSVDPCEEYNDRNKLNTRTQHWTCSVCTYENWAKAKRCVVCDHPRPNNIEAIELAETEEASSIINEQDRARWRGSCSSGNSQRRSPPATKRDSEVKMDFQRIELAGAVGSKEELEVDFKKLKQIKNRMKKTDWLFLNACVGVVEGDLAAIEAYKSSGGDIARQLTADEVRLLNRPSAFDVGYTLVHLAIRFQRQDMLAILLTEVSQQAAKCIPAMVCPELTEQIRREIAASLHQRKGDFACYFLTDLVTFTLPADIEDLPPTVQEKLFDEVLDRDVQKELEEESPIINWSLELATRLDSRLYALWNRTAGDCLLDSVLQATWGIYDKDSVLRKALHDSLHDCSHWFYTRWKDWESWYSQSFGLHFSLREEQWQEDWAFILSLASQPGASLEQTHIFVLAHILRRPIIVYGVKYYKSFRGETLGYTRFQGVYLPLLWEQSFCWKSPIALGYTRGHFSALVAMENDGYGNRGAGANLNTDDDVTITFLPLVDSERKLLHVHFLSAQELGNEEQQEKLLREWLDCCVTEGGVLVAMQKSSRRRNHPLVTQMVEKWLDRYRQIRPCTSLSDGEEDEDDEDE
How it was run: as §1

[7] = target: T5, YOD1 (UniProt Q5VVQ6)
T5 sequence (whole entry): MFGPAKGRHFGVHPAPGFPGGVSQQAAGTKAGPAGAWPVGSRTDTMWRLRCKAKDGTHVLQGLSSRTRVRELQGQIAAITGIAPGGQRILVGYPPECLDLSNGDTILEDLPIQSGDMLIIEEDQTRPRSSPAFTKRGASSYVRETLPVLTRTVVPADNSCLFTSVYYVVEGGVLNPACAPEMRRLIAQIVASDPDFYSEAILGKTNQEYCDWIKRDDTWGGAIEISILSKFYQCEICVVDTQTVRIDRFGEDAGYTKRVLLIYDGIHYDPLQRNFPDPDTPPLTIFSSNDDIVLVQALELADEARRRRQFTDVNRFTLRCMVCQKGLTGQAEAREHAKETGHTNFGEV
How it was run: as §1

Sequence of UniProt P51784 (P51784 whole entry): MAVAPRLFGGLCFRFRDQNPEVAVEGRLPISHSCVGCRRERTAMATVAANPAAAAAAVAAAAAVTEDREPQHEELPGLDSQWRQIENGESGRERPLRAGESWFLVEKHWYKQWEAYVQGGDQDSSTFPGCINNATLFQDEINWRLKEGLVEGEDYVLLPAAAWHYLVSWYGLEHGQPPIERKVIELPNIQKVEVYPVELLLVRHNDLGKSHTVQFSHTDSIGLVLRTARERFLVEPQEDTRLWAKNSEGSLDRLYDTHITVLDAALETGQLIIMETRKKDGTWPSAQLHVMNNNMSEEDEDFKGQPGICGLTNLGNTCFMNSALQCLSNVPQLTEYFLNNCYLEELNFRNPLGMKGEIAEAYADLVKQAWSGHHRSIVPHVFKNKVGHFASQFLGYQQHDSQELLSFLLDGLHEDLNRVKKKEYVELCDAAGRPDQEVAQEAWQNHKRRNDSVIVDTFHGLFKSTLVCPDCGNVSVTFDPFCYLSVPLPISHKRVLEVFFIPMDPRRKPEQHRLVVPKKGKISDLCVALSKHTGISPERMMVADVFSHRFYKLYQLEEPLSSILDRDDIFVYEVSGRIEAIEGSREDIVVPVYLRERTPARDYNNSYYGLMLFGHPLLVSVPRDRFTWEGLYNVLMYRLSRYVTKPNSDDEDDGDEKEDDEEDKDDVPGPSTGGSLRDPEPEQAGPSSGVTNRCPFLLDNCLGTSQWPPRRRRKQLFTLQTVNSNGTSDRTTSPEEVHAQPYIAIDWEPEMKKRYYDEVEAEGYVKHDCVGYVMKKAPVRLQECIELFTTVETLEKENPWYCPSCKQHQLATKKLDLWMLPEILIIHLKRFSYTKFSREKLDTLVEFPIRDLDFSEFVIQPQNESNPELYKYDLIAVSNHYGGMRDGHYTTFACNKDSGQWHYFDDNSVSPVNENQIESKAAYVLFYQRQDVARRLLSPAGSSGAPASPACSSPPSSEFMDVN
Sequence of UniProt O00507 (O00507 whole entry, the tested form may be a part): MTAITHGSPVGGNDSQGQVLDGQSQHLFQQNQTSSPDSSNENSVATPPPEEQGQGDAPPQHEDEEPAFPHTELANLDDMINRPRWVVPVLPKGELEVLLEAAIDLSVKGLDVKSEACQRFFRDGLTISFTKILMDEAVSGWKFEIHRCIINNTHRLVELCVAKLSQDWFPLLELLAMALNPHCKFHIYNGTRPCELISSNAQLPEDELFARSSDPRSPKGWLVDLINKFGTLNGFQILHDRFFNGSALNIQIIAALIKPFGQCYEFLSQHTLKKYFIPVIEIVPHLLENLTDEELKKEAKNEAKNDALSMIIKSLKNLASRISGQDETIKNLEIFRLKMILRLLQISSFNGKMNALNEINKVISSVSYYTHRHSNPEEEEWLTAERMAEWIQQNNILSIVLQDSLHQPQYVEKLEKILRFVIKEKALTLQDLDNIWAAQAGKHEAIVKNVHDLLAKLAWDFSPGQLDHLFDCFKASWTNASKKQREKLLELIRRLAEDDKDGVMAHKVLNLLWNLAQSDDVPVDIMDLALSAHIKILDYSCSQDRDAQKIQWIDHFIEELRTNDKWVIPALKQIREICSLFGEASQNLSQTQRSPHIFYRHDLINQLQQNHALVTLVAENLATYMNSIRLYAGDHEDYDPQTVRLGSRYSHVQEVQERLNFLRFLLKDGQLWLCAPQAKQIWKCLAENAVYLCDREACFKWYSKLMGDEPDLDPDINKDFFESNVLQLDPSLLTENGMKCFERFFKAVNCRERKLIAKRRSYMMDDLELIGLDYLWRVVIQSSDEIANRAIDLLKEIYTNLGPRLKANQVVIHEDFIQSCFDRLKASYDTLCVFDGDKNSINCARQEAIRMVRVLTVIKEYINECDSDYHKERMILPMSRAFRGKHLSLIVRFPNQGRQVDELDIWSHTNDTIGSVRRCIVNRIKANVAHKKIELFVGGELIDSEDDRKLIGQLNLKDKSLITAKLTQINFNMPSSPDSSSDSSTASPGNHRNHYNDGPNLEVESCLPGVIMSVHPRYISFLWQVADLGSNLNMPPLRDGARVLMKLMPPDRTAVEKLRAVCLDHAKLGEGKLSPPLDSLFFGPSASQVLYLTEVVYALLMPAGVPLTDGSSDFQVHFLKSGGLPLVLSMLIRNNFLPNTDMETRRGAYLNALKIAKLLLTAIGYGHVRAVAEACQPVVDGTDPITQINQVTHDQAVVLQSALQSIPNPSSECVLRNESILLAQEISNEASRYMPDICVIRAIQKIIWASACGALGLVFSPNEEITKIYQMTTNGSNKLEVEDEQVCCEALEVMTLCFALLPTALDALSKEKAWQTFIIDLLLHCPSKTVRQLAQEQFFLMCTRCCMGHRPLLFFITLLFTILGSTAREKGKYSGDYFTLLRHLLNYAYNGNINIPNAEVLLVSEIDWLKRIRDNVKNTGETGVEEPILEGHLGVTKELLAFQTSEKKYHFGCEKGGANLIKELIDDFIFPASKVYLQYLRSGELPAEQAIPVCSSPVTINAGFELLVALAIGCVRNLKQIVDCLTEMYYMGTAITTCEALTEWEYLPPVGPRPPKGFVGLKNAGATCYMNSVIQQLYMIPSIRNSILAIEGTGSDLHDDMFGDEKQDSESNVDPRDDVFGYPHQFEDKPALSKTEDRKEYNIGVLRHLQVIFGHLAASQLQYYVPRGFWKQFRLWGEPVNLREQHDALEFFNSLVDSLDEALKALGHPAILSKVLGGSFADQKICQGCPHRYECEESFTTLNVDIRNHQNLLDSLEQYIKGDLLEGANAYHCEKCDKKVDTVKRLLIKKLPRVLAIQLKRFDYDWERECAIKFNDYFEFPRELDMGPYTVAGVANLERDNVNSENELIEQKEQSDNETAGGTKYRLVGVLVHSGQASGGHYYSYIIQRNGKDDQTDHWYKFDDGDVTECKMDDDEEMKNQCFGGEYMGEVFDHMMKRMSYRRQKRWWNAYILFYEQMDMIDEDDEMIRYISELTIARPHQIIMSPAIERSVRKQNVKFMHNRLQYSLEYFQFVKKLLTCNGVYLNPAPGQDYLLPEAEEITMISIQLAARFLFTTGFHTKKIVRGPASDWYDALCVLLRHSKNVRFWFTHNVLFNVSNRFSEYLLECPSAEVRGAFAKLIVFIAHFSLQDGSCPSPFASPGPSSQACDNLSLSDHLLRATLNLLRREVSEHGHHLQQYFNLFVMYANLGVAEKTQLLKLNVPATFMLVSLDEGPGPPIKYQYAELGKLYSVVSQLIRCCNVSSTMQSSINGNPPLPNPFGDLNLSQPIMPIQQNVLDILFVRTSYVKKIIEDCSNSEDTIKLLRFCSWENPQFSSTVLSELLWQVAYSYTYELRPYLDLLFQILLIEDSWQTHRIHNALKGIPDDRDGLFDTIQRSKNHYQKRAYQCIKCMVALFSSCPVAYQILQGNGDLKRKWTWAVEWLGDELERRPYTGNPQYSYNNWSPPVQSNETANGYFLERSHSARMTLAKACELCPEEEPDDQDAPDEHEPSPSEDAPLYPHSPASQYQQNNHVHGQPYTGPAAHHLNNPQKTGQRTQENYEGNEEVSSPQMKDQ

SMILES | log2 ratio of Biotin-Ahx-Ub-VS probe labelling [1] | log2 ratio of Biotin-Ahx-Ub-VS probe labelling [2] | log2 ratio of Biotin-Ahx-Ub-VS probe labelling [3] | log2 ratio of Biotin-Ahx-Ub-VS probe labelling [4] | log2 ratio of Biotin-Ahx-Ub-VS probe labelling [5] | log2 ratio of Biotin-Ahx-Ub-VS probe labelling [6] | log2 ratio of Biotin-Ahx-Ub-VS probe labelling [7]
Cc1cccc(C)c1NC(=O)CCl | -0.138 | -0.081 | -0.377 | -0.358 | -0.0602 | -0.323 | -0.344
Cc1cc(CC(C)NC(=O)CCl)n[nH]1 (stereo unspecified) | -0.165 | -0.131 | -0.595 | 0.0154 | -0.232 | -0.68 | 0.241
CS(=O)(=O)c1ccc(NC(=O)CCl)cc1 | -0.0176 | -0.0206 | -0.139 | -0.443 | -0.192 | -0.87 | 0.0991
O=C(CCl)N1CCc2nc[nH]c2C1c1ccc(Cl)cc1 (stereo unspecified) | -0.893 | 0.194 | -0.0219 | -1.15 (active) | -0.000874 | -1.05 (active) | -0.117
Cc1ccc(CN(C)C(=O)CCl)o1 | 0.383 | 0.146 | -0.109 | -0.671 | -0.321 | -0.57 | 0.384
O=C(CCl)NCc1ccc(Cl)cc1 | 0.318 | 0.0262 | -0.0567 | -0.395 | 0.00401 | -0.0432 | 0.238
O=C(CCl)NCc1ccc2c(c1)OCO2 | 0.0979 | 0.0895 | -0.281 | -0.708 | -0.288 | -0.607 | 0.157
Cl.Cn1ncc2c1CC(NC(=O)CCl)CC2 (stereo unspecified) | 0.311 | 0.0472 | -0.0643 | -0.377 | -0.257 | -0.162 | 0.181
O=C(CCl)NC(Cn1ccccc1=O)c1ccccc1 (stereo unspecified) | 0.0241 | 0.0376 | 0.0727 | -0.0581 | 0.148 | -0.146 | 0.00589
Cc1cc(NC(=O)CCl)n(-c2ccccc2)n1 | 0.159 | -0.0134 | 0.000838 | -0.548 | -0.36 | -0.672 | 0.179
CC(NC(=O)CCl)c1cccc(Cl)c1 (stereo unspecified) | -0.176 | -0.0638 | -0.271 | -0.632 | -0.25 | -1.18 (active) | -0.167
O=C(CCl)NC1CCCCNC1=O (stereo unspecified) | -0.323 | -0.117 | -0.329 | -0.574 | -0.277 | -0.309 | -0.218
CCC(NC(=O)CCl)c1ccc(Cl)cc1 (stereo unspecified) | 0.32 | 0.0791 | -0.182 | -0.735 | -0.319 | -0.279 | 0.188
